# Most compounds without a hit are left out; they make up all but 2.9% or so of the library.
# PAFAH2 inh – PAFAH2 (human) inhibition. recombinant PAFAH2, FP-rhodamine activity probe, fluorescence polarization. inhibition, % at 3.39 µM. actives 0.99% (n = 340,000);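 active means inhibition above the mean over all tested compounds plus 3 SD, cut at about 30% in these data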;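 further: inhibitors block probe labeling of enzyme so polarization drops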
# PAFAH1B2 FP inh – inhibitors of human PAFAH1B2; P68402; recombinant PAFAH1B2, FP-rhodamine activity probe, fluorescence polarization; inhibition, % at 3.39 µM; actives 1.2% (n = 340,000);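 active means inhibition above the mean of all tested compounds plus 3 SD, cut at about 24% in these data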
# Target sequence (P68402 whole entry, looked up): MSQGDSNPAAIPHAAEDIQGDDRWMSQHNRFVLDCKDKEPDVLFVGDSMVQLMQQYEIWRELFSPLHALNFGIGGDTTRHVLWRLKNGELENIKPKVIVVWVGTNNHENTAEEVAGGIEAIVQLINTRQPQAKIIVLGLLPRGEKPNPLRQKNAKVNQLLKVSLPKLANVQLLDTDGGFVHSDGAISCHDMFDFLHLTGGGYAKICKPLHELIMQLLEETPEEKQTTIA
# ZTA counter – ZTA (EBV) inhibition in EBNA-1 counter-screen; P03206; ZTA-DNA binding, fluorescence polarization; inhibition, % at 11 µM; actives 0.15% (n = 320,000); in the data active means inhibition above about 33%
# PAFAH1B3 inh – blocks human PAF acetylhydrolase 1B catalytic subunit 3 | recombinant PAFAH1B3, FP-rhodamine probe, fluorescence polarization | inhibition, % at 3.39 µM | actives 0.28% (n = 340,000) | AID 492972;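 active means inhibition above the screen-wide average of all tested compounds plus 3 SD, cut at about 25% in these data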
# Target sequence (Q15102 whole entry, looked up): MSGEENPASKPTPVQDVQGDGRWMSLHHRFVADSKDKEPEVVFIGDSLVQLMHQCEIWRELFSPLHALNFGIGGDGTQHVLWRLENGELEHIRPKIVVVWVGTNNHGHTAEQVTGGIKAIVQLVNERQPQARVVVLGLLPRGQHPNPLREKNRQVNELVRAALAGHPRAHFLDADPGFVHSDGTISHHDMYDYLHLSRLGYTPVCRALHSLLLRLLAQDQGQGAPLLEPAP
# EBNA-1 inh – blocks EBNA-1 binding to DNA; EBNA-1 DNA binding, fluorescence polarization; inhibition, % at 14.8 µM; actives 0.34% (n = 300,000); in the data active means inhibition above about 28%
# rCAG binder – binds r(CAG) RNA repeats | r(CAG) RNA repeat, TO-PRO-1 dye displacement fluorescence | inhibition, % at 3 µM | actives 1.3% (n = 370,000);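 active means inhibition above the plate cutoff, the mean of all test compounds on that plate plus 3 SD, cut at about 35% in these data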;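 further: higher means more dye released from RNA so lower well fluorescence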
# EBNA-1 confirm – EBNA-1 (EBV) inhibition, confirmation | Recombinant EBNA-1 DBD, Cy5-DNA fluorescence polarization | shares compounds with EBNA-1 inh | actives 35% (n = 830) | inhibition, % at 14.8 µM;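 active means mean inhibition across replicates above a set limit taken from the earlier primary screen, cut at about 28% in these data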
# ZTA counter trip – blocks Epstein-Barr virus ZTA in triplicate, EBNA-1 counter-screen. shares compounds with EBNA-1 inh. Zta-ZRE DNA binding, Cy5 fluorescence polarization. inhibition, % at 11.1 µM. 830 tested, under 10 active;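 active means mean inhibition over triplicates above a set limit taken from the primary EBNA-1 screen, cut at about 37% in these data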;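 further: purified full length Zta protein with Cy5 labeled ZRE DNA probe; inhibitors lower polarization by freeing the labeled DNA probe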
# Hits are given with their value; - = inactive; . = no result shown.
SMILES,PAFAH2 inh,PAFAH1B2 FP inh,ZTA counter,PAFAH1B3 inh,EBNA-1 inh,rCAG binder,EBNA-1 confirm,ZTA counter trip
O=C(COC(=O)c1cc(NS(=O)(=O)c2cccs2)ccc1O)Nc1cc(Cl)ccc1Cl,-,-,-,-,36,-,-,-
COC(=O)[C@]12C[C@H](CC(=O)N3CCC(c4ccccc4)CC3)C(=O)N(Cc3ccc(Cl)cc3Cl)C1=C[C@H](C1CCCC1)O[C@@H]2C,.,.,.,.,.,-,.,.
COCCCN1C(=O)[C@H](CC(=O)NCCCN2CCCC2=O)[C@]2(C(=O)OC)CCCCC=C12,.,.,.,.,.,-,.,.
Nc1nc(N)c2cc(Sc3ccc(Cl)cc3)ccc2n1,.,.,.,.,.,-,.,.
N#C/C(=C\c1cn(CCOc2ccccc2F)c2ccccc12)C(=O)NCc1cccs1,-,-,-,-,124,-,-,-
Cc1ccccc1NC(=S)N=Nc1c(O)n(C)c2ccc(S(=O)(=O)N3CCOCC3)cc12,-,-,-,-,42,-,-,-
COCC(=O)N1CCN(C(=O)C(=O)c2cccc(C(F)(F)F)c2)CC1,.,.,.,.,.,-,.,.
COc1ccc(NC(=O)COC(=O)c2ncc(Cl)c(Cl)c2Cl)c(OC)c1,-,-,-,-,-,-,.,.
Cn1c(=O)c2nc(-c3ccccc3)c(-c3ccccc3)nc2n(C)c1=O,-,-,-,-,-,-,.,.
OC[C@@H]1CC[C@@H]2O[C@H](CCc3ccc(-c4ccc(F)cc4)cc3)[C@H](n3cc(C4CC4)nn3)C[C@@H]2O1,.,.,.,.,.,-,.,.
COC(=O)[C@]12C[C@H](CC(=O)NCC3CCCCC3)C(=O)N(CCC3=CCCCC3)C1=C[C@H](C1CCCC1)O[C@@H]2C,.,.,.,.,.,-,.,.
CC(=O)Nc1nnc(SCC(=O)c2ccc3c(c2)Cc2ccccc2-3)s1,-,-,-,-,40,-,43,-
COc1ccc(C2CC(C(F)(F)F)n3nc(C(=O)Nc4ccc5c(c4)OCO5)cc3N2)cc1 (stereo unspecified),-,-,-,-,40.2,-,109.8,-
CCOC(=O)N1CCc2c(sc(NC(=O)C3COc4ccccc4O3)c2C(N)=O)C1 (stereo unspecified),-,-,-,-,29,-,56,-
COCCN1C(=O)CCC1(C)c1nnnn1-c1ccc2ccccc2c1 (stereo unspecified),.,.,.,.,.,-,.,.
CCCCCCCCN1C(=O)[C@@H](CC(=O)NCCc2ccccc2OC)C[C@@]2(C(=O)OC)C1=C[C@H](C(C)C)O[C@@H]2C1CC1,.,.,.,.,.,-,.,.
COc1ccc(CN2C(=O)c3cccnc3C2=O)cc1S(=O)(=O)N1CCOc2ccccc21,-,-,-,-,-,-,.,.
CCn1c(=O)c(C(=O)NCc2ccc(OC)c(OC)c2)c(O)c2ccccc21,-,-,-,-,30,-,-,-
Cc1cc(C)c(NC(=O)Cn2nnc(C(=O)Nc3ccc(F)cc3F)c2N)c(C)c1,-,-,-,-,-,-,.,.
O=C(c1ccc2c(c1)OCCO2)N1CCN(c2ncc(C(F)(F)F)cc2Cl)CC1,-,-,-,-,-,-,.,.
Cc1cccc(NC(=O)/C=C/c2ccc([N+](=O)[O-])s2)c1,-,-,-,-,-,-,.,.
CCCCN(C(=O)c1cccc(-n2cccc2)c1)c1c(N)n(Cc2ccccc2)c(=O)[nH]c1=O,-,-,-,-,31,-,-,-
Cc1c(NC(=O)c2cc(-c3ccccc3)nc3ccccc23)c(=O)n(-c2ccccc2)n1C,-,-,.,-,.,-,.,.
Cc1ccc(C2CC(c3cccs3)=NN2C(=O)CSc2nc(=O)n3cc(C)ccc3n2)cc1 (stereo unspecified),-,-,-,-,42,-,-,-
COc1cc(OC)c(C(=O)OCC(=O)Nc2cc(C)on2)cc1OC,-,-,-,-,-,-,.,.
SMILES,PAFAH2 inh,PAFAH1B2 FP inh,ZTA counter,PAFAH1B3 inh,EBNA-1 inh,rCAG binder,EBNA-1 confirm,ZTA counter trip
COc1ccc(/C(C)=N\Nc2nc(-c3ccccc3)cc(=O)[nH]2)cc1,-,-,-,-,42,-,-,-
CN(Cc1ccccc1)C(=O)OCc1cn(Cc2ccc(C(F)(F)F)cc2)nn1,.,.,.,.,.,-,.,.
CN(C)c1cc[n+](/C(C(=S)Nc2ccc(SC(F)F)cc2)=C(/[O-])c2ccccc2)cc1,-,-,-,-,58,-,43,-
Cc1cc2c(Nc3ccc(C(=O)O)cc3)ncnc2s1,-,-,-,-,97.1,-,-,-
Cc1c(NC(=O)COC(=O)c2cc(-c3ccc(-c4ccccc4)cc3)nc3ccccc23)c(=O)n(-c2ccccc2)n1C,-,-,-,-,31,-,-,-
O=C(Nc1ccc(F)cc1)c1cc(S(=O)(=O)N2CCCCC2)ccc1F,-,-,-,-,-,-,.,.
COc1cc(NC(=O)COC(=O)/C=C/c2ccc(Cl)cc2Cl)cc(OC)c1,-,-,-,-,53,-,59,-
Cc1c(Cl)cccc1NC(=O)c1ccc(OCC(=O)NCc2ccccc2)cc1,-,-,-,-,33,-,44,-
CCn1c(SCc2ccccc2Cl)nnc1-c1ccccc1OC,.,.,.,.,.,-,.,.
COc1ccc(-c2cc(-c3nnc4sc(-c5cccs5)nn34)[nH]n2)cc1,.,.,.,.,.,-,.,.
N#CC(=C=[N-])C1=C(C#N)C(c2ccccc2F)C([n+]2ccccc2)C(O)(C2CC2)N1 (stereo unspecified),-,-,-,-,-,-,.,.
Cc1ccc(C(=O)Nc2sc(C(=O)N(C)C)c(C)c2C#N)cc1,-,-,-,-,-,-,.,.
COc1ccc(CC(=O)Nc2ccc3c(C)cc(=O)oc3c2)cc1OC,-,-,-,-,40,-,-,-
CCCN1Cc2cccc(C(=O)Nc3ccc(-c4nc5ccccc5[nH]4)cc3)c2C1=O,-,-,-,-,58.3,-,50.7,-
Cc1ccccc1OCCn1cc(/C=C(\C#N)C(=O)NCc2ccco2)c2ccccc21,-,-,-,-,34,-,51,-
Cc1c(C(=O)NCc2ccc3c(c2)OCO3)sc2nc(-c3ccc(F)cc3)cn12,-,-,-,-,37,-,-,-
CC(Oc1ccc2ccc(=O)oc2c1)C(=O)NC1CCN(Cc2ccccc2)CC1 (stereo unspecified),-,-,-,-,-,-,.,.
Cc1nn(Cc2ccccc2)c(C)c1NC(=O)c1cc(-c2ccc3c(c2)OCO3)on1,-,-,-,-,42.0,-,42.5,-
Nc1ccc(S(=O)(=O)N2CCc3ccccc32)cc1,-,-,-,-,-,-,.,.
O=C(OCC(=O)N1CCCC1=O)c1cc2ccccc2o1,-,-,-,-,.,-,.,.
NS(=O)(=O)c1ccc(NC(=O)/C=C/c2ccc3c(c2)OCO3)cc1,-,-,-,-,44,-,-,-
Cc1sc2nc(SCC(=O)Nc3ccccc3F)[nH]c(=O)c2c1C,-,-,-,-,30,-,42,-
O=C(NNC(=O)c1ccc(NC(=O)c2ccccc2)cc1)c1ccc(F)cc1,-,-,-,-,67,-,103,-
N#C/C(=C(/O)COC(=O)CSc1ccc2ccccc2c1)c1nc2ccccc2[nH]1,-,-,-,-,39.1,-,-,-
CC(=O)Nc1ccc(NC(=O)CSc2ccc(-c3cccs3)nn2)cc1,-,-,-,-,41,-,38,-

# High-throughput results from PubChem BioAssay.
